Screening data as filed in PubChem BioAssay.
MITF primary: inhibitors of human MITF | O75030 | AlphaScreen MITF homodimerization, bead proximity signal | inhibition, % at 2.6 µM | 650,000 tested, 0.91% active; in the data active = inhibition above about 50%;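 also: 0% = vehicle wells with protein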
GPR151 ag: activates the human receptor GPR151 | PathHunter beta-arrestin GPR151 cells, luminescence | activation, % at 11.2 µM | 650,000 tested, 1% active | AID 1508602; in the data active = activation above about 4.9%;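 also: 0% = median of compound wells and 100% = cells with positive control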
Target sequence (Q8TDV0 whole entry, looked up): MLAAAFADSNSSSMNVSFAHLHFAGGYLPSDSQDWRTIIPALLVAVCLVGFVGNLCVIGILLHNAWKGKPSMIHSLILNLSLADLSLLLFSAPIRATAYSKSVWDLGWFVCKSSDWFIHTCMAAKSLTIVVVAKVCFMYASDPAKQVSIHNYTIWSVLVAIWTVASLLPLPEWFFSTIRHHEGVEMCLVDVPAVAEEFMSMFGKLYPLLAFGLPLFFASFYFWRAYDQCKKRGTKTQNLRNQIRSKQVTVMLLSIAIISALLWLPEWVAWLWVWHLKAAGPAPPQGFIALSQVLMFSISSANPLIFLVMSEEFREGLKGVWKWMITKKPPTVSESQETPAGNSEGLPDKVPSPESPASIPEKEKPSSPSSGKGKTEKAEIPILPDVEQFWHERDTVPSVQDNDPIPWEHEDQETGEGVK
FBW7 activator: activators of human E3 ligase FBW7; Q969H0; AlphaScreen FBW7–phospho-cyclin E peptide binding, activator screen; normalized activity (activation), % at 26.1 µM; 650,000 tested, 0.13% active; in the data active = normalized activity above about 1.9%;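 also: purified mutant Fbw7 with reduced substrate affinity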
TEAD-YAP inh: TEAD-YAP interaction inhibition. HEK-TIYL cells, TEAD-Gal4/YAP UAS-luciferase luminescence. inhibition, % at 9.12 µM. 640,000 tested, 1.4% active; in the data active = inhibition above about 32%;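 also: 0% = median of test compound wells and 100% = reference inhibitor wells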
* = called active by the depositor. Sampled rows, rich in hits. Any-hit rate of the full collection: about 3.5%.

SMILES	MITF primary	GPR151 ag	FBW7 activator	TEAD-YAP inh
CCOC(=O)c1cccc(NC(=O)COc2ccc(Cl)cc2Cl)c1	7	4	0	81*
CC(=O)N(C)C1=C(N2CCCC2)C(=O)c2ccccc2C1=O	-9	-4	0	94*
O=C(NCc1ccco1)C1CC(c2ccccc2F)=NO1 (stereo unspecified)	2	1	0	5
CC(=O)Nc1ccc(NC(=O)C2CCN(c3nc4ccccc4s3)CC2)cc1	43	-2	0	36*
COc1cccc(CN2CCC(N3CCCCCC3)CC2)c1OC	13	0	0	7
O=[N+]([O-])c1c(N2CCOCC2)cc(Nc2ccccc2O)c2nonc12	14	0	0	5
Cc1ncn(-c2ccc(Nc3nccc(-c4ccc(C#N)c(N5CCC(O)CC5)c4)n3)cc2)n1	31	0	0	69*
O=C(Nc1ccc(N2CCOCC2)cc1)c1cc([N+](=O)[O-])ccc1Cl	-1	0	0	35*
Cc1ccccc1-n1nc2c(c1NC(=O)c1ccc(Br)cc1)CSC2	7	0	0	7
O=C1CCCN1CCCNc1nc(Nc2ccc(N3CCOCC3)cc2)c2ncn(-c3ccsc3)c2n1	19	0	0	47*
CC(C)n1cc(-c2cnc3ccccc3n2)cn1	-1	-8	0	72*
COc1ccccc1-n1nc(C(=O)NCCCN2CCC(C)CC2)c2ccccc2c1=O	9	-1	0	5
COc1cccc(-n2c(SCC(=O)Nc3ccc(C)cc3)nc3n[nH]c(C)c3c2=N)c1	11	3	0	6
COCC(C)n1c(C)cc(C(=O)COC(=O)c2n[nH]c3ccccc23)c1C (stereo unspecified)	18	-2	0	88*
COc1cn(CC(=O)Nc2cccc(C)c2)c(CSc2ccccc2)cc1=O	-2	0	0	-3
Cc1cc(C)c2nc3sc(C(=O)N4CCOCC4)c(N)c3cc2c1	16	-1	0	36*
COC(=O)c1ccc(C2Nc3ccc4ncccc4c3C3=C2C(=O)CCC3)cc1OC (stereo unspecified)	6	-1	1	59*
O=C(NC1CCCCC1O)c1cnc2scc(-c3ccccc3Cl)n2c1=O (stereo unspecified)	38	-1	0	0
CCCC(=O)Nc1ccc(Oc2ccc3c(c2)C(=O)NC3=O)cc1	15	-1	0	-6
COc1cc(C(=O)Nc2ncc(Cc3ccc(Cl)cc3)s2)cc(OC)c1OC	-3	0	0	58*
Nc1c(C(=O)Nc2cccc(C(=O)O)c2)sc2nc3c(cc12)CCC3	2	-7	1	57*
Cc1sc(NC(=O)c2ccco2)c(C(c2cccnc2)N2CCC(Cc3ccccc3)CC2)c1C (stereo unspecified)	4	-1	0	35*
N#CC1=C(N)OC2=C(C(=O)CCC2)C1c1cn[nH]c1-c1ccc(F)cc1 (stereo unspecified)	6	0	0	3
c1ccc(-c2cc(N3CCCCC3)nc(-c3cccnc3)n2)nc1	4	1	0	18
N/C(=N\OC(=O)c1ccc(I)cc1)c1ccccn1	-13	-8	0	81*
SMILES	MITF primary	GPR151 ag	FBW7 activator	TEAD-YAP inh
O=C1N(Cc2cccc(Cl)c2)C[C@@H]2C[C@@H](c3cccc4c3OCO4)N3CCC[C@@]123	-11	0	0	1
CCC(=O)Nc1ccc(-c2cn3ccccc3n2)cc1	3	-5	0	40*
CCN(C1=C(N2CCCC2)C(=O)c2ccccc2C1=O)c1ccccc1	69*	-1	-1	0
COC(=O)c1[nH]c2c(c1C)C(=O)CC(c1ccccc1Cl)C2 (stereo unspecified)	20	0	0	52*
CN(C)c1ccc(-c2cc(NCC3CCCO3)ncn2)cc1 (stereo unspecified)	-8	1	0	-10
COc1ccc(-c2ccc(/C=C3\SC(=S)N(CC(=O)O)C3=O)o2)c([N+](=O)[O-])c1	13	2	-1	0
N#Cc1cc2c(nc1SCC(=O)c1cccc(Cl)c1)CCCC2	14	-1	0	17
CC1CC(C)CN(C(=O)c2cccc3ccccc23)C1 (stereo unspecified)	7	-1	0	-1
Cc1ccc(C)c(Cn2c(C(=O)O)c(CNC3CCC(C)CC3)c3ccccc32)c1 (stereo unspecified)	5	0	0	5
Oc1ccc(/C=N/N/C(=N/c2ccccn2)c2ccccn2)c(O)c1	45	-4	-2	59*
COc1cc(CN2CCN(c3ccc([N+](=O)[O-])cc3)CC2)ccc1O	15	0	0	-6
CC(=O)N1CCc2c(sc(NC(=O)/C=C/c3ccccc3Cl)c2C#N)C1	-3	1	0	50*
COc1ccc(C(=O)O/N=C(\N)c2ccccn2)c(OC)c1	-3	-7	0	41*
c1ccc(CNc2nc(Nc3ccc(-n4ccnc4)cc3)nc3c2ncn3-c2ccsc2)cc1	9	5	0	2
CC[n+]1c(/C=C2\Sc3ccccc3N2CCO)ccc2cc(OC)ccc21	3	2	-1	70*
Cc1cccc(NC(=O)CSc2nc3cc4c(cc3cc2C#N)OCCO4)c1	3	0	0	57*
CC(NC(=O)c1cc(COc2ccc3ncccc3c2)on1)c1ccc(F)cc1 (stereo unspecified)	10	2	0	38*
Cc1nc(C)n(-c2ccc(Nc3nccc(N(C)Cc4ccccc4)n3)cc2)n1	24	0	1	51*
Cc1ccc(S(=O)(=O)N2N=C3CCCCC3C2(O)C(F)(F)F)cc1 (stereo unspecified)	4	0	0	-9
C=CCN1C(=O)/C(=C/c2ccc(OC(C)=O)c(OCC)c2[N+](=O)[O-])SC1=S	21	0	-1	37*
CCCn1cc(SCC(=O)Nc2ccc(OC)cc2OC)c2ccccc21	-8	4	0	7
Clc1cccc(Nc2nc(Cl)nc(N3CCOCC3)n2)c1	1	0	0	-9
c1cc(Nc2nc3ncnc(NCCN4CCOCC4)c3[nH]2)ncn1	1	1	0	12
Cc1ccc(NC(=O)c2cc(S(=O)(=O)NCCC3=CCCCC3)ccc2F)cc1F	16	-3	1	34*
COc1ccc(Oc2coc3cc(OCC(=O)OC(C)C)ccc3c2=O)cc1	-2	0	0	9
SMILES	MITF primary	GPR151 ag	FBW7 activator	TEAD-YAP inh
CCc1cc2c(=O)c(-c3ccc4c(c3)OCCCO4)coc2cc1OC(C)C(=O)OC (stereo unspecified)	4	4	0	23
O=C(CSC(=S)N1CCOCC1)c1ccc([N+](=O)[O-])cc1	-6	2	0	-31
CCc1ccc(OCCn2ccnc2)cc1	31	0	0	-2
COc1ccc2c(=O)c(-c3cscn3)coc2c1	-3	-3	0	44*
Cc1ccc(-c2nc3cc(N)ccc3o2)cc1	-3	-8	0	54*
CC1(C)C(=O)Nc2ccccc2N1C(=O)Cn1cc(C(F)(F)F)cc(Cl)c1=O	12	3	0	1
COc1cc(C2CC(=O)Nc3cc4c(cc32)OCO4)cc(OC)c1OC (stereo unspecified)	-7	0	0	49*
COc1ccc(N=Cc2c(N3CCCC3)nc3c(C)cccn3c2=O)cc1	-1	-1	0	-1
O=C(Nc1cccc2ccccc12)c1cc(Cl)ccc1O	9	-2	0	64*
Cc1ccc(CNC(=O)c2ccc(-n3cccc3)cc2)cc1	41	1	0	-17
CC(C)c1ccc(C(O)Cc2nc3ccccc3n2C)cc1 (stereo unspecified)	-1	1	-1	-9
